Shown are actives, neighbours in structure and some others; about 0.28% of the full set was active somewhere.
NPYLR7 ag = mosquito NPYLR7 agonism; HEK293T NPYLR7/Galpha15, GCaMP6s calcium fluorescence; activation, % at 10 µM; 270,000 tested, 0.15% active; AID 1259423; in the data active means activation above about 40%;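 further: 0% = vehicle and 100% = reference agonist at the receptor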
hcGAS lum = human cGAS inhibition | recombinant h-cGAS, ATP depletion, Kinase-Glo luminescence | inhibition, % at 12.5 µM | AID 1259398 | 290,000 tested, 0.081% active | Q8N884;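 further: 0% = vehicle reaction and 100% = reaction without DNA for no activity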
mcGAS lum = blocks mouse cGAS activity. recombinant cGAS, Kinase-Glo ATP depletion luminescence. inhibition, % at 12.5 µM. 160,000 tested, 0.15% active. AID 1259399;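 further: 0% = negative control wells and 100% = reference inhibitor with no enzyme activity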
Target sequence (Q8C6L5 whole entry, looked up): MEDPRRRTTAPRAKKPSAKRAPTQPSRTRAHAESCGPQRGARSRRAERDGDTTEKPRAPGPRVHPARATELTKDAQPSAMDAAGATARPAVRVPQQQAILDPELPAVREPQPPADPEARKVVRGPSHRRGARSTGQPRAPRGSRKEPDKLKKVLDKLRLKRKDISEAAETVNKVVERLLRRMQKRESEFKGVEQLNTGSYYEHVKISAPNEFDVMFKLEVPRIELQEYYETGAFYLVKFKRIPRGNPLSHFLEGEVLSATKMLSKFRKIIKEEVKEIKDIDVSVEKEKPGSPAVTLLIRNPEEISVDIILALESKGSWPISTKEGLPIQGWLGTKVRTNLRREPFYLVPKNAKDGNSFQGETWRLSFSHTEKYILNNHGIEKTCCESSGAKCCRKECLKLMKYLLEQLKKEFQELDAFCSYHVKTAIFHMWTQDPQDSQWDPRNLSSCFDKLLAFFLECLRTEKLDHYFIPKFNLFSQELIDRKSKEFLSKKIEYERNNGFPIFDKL
Active calls of the source: *. Unless noted, no stated cut-off is given here; in the data, active means inhibition above about 40%; inactive means the rest.

Cc1cc(C)c2cc3c(cc2n1)CCN3CC(O)CO (configuration not stated) was read as NPYLR7 ag 188* and hcGAS lum -3.
`COc1ccc(OC)c(CN2CCCn3cccc3C2c2ccoc2)c1` (configuration not stated) gave NPYLR7 ag 10, hcGAS lum -1 and mcGAS lum -3.
For CC(=O)N1CCc2c(sc(NC(=O)c3ccccc3)c2-c2nc3ccccc3s2)C1 the results were NPYLR7 ag 3 and hcGAS lum -2.
`Cc1[nH]c(/C=C2\C(=O)Nc3ccc(S(=O)(=O)N(C)c4cccc(Cl)c4)cc32)c(C)c1C(=O)N1CCN(C)CC1` gave NPYLR7 ag 41, hcGAS lum -1 and mcGAS lum -1.
For N#CC1C(=N)SC(=N)C(C#N)C1c1cccc(F)c1 (configuration not stated) the results were NPYLR7 ag 97*, hcGAS lum 54* and mcGAS lum 45*.
For CC(C)c1ccc(O)c(NC(=S)NC(=O)c2cncc(Br)c2)c1 the results were NPYLR7 ag 1 and hcGAS lum -5.
O=S(=O)(c1ccccc1)c1ccccc1Nc1ccccc1 was read as NPYLR7 ag 0 and hcGAS lum 78*.
For COc1cc(-c2nc3c[n+](CC(=O)C(C)(C)C)ccc3n2C)cc(OC)c1OC the results were NPYLR7 ag 0 and hcGAS lum -3.
Screening C=CCN1C(=O)NC(c2ccccc2Cl)C2=C1CN(CC(=O)NC1CCCCC1)C2=O (configuration not stated) returned NPYLR7 ag -1, hcGAS lum -5 and mcGAS lum -4.
For COCc1cc(CNC(=O)c2cnn3cc(C)cnc23)[nH]n1 the results were NPYLR7 ag 4 and hcGAS lum -5.
For N#Cc1c(N)nc2c(c1N)C(Sc1ccccc1)c1ccc(O)cc1O2 (configuration not stated) the results were NPYLR7 ag 413* and hcGAS lum -6.
`Cc1cc(C)cc(-c2nc3cc(C)ccn3c2NC(=O)CCl)c1` gave NPYLR7 ag -10, hcGAS lum -6 and mcGAS lum 42*.
For Cc1cc(-c2cc(=O)[nH]c(-c3ccc(CN4CCN(C)CC4)cc3)n2)c(C)o1 the results were NPYLR7 ag 5 and hcGAS lum -10.
Cc1ccc(CN(Cc2ccc(F)cc2)CC(O)Cc2ccccc2)c(C)c1 (configuration not stated) was read as NPYLR7 ag 30, hcGAS lum -4 and mcGAS lum -5.
For CC(C)NC(=O)[C@@H]1C[C@@H](N)CN1Cc1cc2ccccc2[nH]1 the results were NPYLR7 ag -4 and hcGAS lum -3.
For COc1cc(C=C(C#N)S(=O)(=O)c2ccc(F)cc2)cc(Br)c1O the results were NPYLR7 ag 183* and hcGAS lum -1.
Screening C=CCN=C(NC(=O)c1ccc(Cl)c(Cl)c1)OCC returned NPYLR7 ag -18, hcGAS lum 1 and mcGAS lum 1.
Screening COc1cc(C)c(CSCc2ccc(C#N)cc2)cc1OC returned NPYLR7 ag 6, hcGAS lum -4 and mcGAS lum -18.
For CC(C)CN1C(=O)C(=Cc2c(N3CCN(CCO)CC3)nc3ccccn3c2=O)SC1=S the results were NPYLR7 ag 79*, hcGAS lum -4 and mcGAS lum -5.
Screening O=[N+]([O-])c1ccc2nc(C(F)(F)F)[nH]c2c1 returned NPYLR7 ag 12 and hcGAS lum 41*.
Screening CCOc1cc(C=O)c(O)c(C=O)c1 returned NPYLR7 ag 827* and hcGAS lum 15.
For COc1ccccc1CC(=O)N1CCC(C(Cc2ccccc2)N(C)C(=O)c2ccccn2)CC1 (configuration not stated) the results were NPYLR7 ag 11, hcGAS lum -7 and mcGAS lum -12.
For NC(=O)n1c(O)c(C(=O)c2cccs2)c2cc(Cl)ccc21 the results were NPYLR7 ag -3 and hcGAS lum 67*.
For COc1ccccc1-c1csc2nc(CN(CC(O)COCC(C)C)C3CCCCC3)[nH]c(=O)c12 (configuration not stated) the results were NPYLR7 ag -8, hcGAS lum 3 and mcGAS lum 1.
CC(C)NC(=O)c1ccc(-c2cc(-c3ccc(Cl)cc3)[nH]n2)cc1 was read as hcGAS lum -1 and mcGAS lum 2.
`COCC(=O)N1CCc2[nH]c3c(Cl)cc(Cl)cc3c2C1` gave NPYLR7 ag 1, hcGAS lum 48* and mcGAS lum 96*.
Screening FC(F)(F)c1nc2c(Cl)cc(Cl)cc2[nH]1 returned NPYLR7 ag 3 and hcGAS lum 56*.
For COc1ccc([N+](=O)[O-])cc1NC(=O)CCl the results were NPYLR7 ag -3, hcGAS lum -4 and mcGAS lum 44*.
`Cc1cccc(NC(=O)c2n[nH]c([N+](=O)[O-])c2Br)c1C` gave NPYLR7 ag -1, hcGAS lum 0 and mcGAS lum -3.
For CC(=O)Nc1ccc(Nc2c3c(nc4c(-c5ccccc5)c(C)nn24)CCCC3)cc1 the results were NPYLR7 ag 5, hcGAS lum -8 and mcGAS lum -10.
`Cc1ccc(F)cc1CC(=O)NC1C=CS(=O)(=O)C1` (configuration not stated) gave NPYLR7 ag 8, hcGAS lum -1 and mcGAS lum 3.
`CCOC(=O)CCC(=O)N1CCN(c2c(Cc3ccccc3)c(C)nc3ncnn23)CC1` gave NPYLR7 ag 21, hcGAS lum -1 and mcGAS lum -5.
`CCC(C)[n+]1c(C)cc(C=C2Sc3ccccc3N2C)cc1C` (configuration not stated) gave NPYLR7 ag 173* and hcGAS lum 7.
O=[N+]([O-])c1cc(S(=O)(=O)Nc2cc(Cl)ccc2F)ccc1F was read as NPYLR7 ag 40* and hcGAS lum -2.
Screening CN(C)Cc1c2ccccc2cc2ccccc12 returned NPYLR7 ag 2 and hcGAS lum 1.
C=CCN(CC(=O)N1CCc2sccc2C1c1ccc(Cl)cc1Cl)S(=O)(=O)c1cccc(C(F)(F)F)c1 (configuration not stated) was read as NPYLR7 ag -2, hcGAS lum -8 and mcGAS lum -5.
For Brc1cccc(-c2nnc(SCc3ncc(-c4ccccc4)o3)o2)c1 the results were NPYLR7 ag 2 and hcGAS lum -5.
For N#C/C(=C/c1ccc(N2CCCCC2)cc1F)c1ccc(C(=O)O)cc1 the results were NPYLR7 ag -1, hcGAS lum 0 and mcGAS lum -5.
Screening CCc1ccc(CN2CC[C@@H](c3ccc(F)cc3)[C@H](O)C2)nc1 returned NPYLR7 ag 12 and hcGAS lum -4.
For CC(C)(C)c1ccc(S(=O)(=O)Nc2cc(Sc3ncn[nH]3)c(O)c3ccccc23)cc1 the results were NPYLR7 ag -7, hcGAS lum -8 and mcGAS lum 14.
For COc1ccc(-c2ncc[nH]2)c(OC)c1C the results were NPYLR7 ag -3, hcGAS lum -6 and mcGAS lum -10.
FC(F)(F)c1nc2ccccc2[nH]1 was read as NPYLR7 ag -1, hcGAS lum -4 and mcGAS lum -2.
O=c1c(O)c(-c2ccccc2)oc2cccc(O)c12 was read as NPYLR7 ag 1 and hcGAS lum -2.
Screening CN(C)CC1CCN(c2ccc(NC(=O)C3CCCN3c3ncccn3)cc2)CC1 (configuration not stated) returned NPYLR7 ag -6 and hcGAS lum 2.
O=C(CCC1CCCN(C23CC4CC(CC(C4)C2)C3)C1)Nc1ccccc1F (configuration not stated) was read as NPYLR7 ag -13, hcGAS lum -2 and mcGAS lum -3.

Source: PubChem BioAssay
